# Test results reported in PubChem BioAssay (EPA / NIEHS).
# Results filed as inconclusive are left out. The source made the active and inactive calls. How the source made its calls: active means hit-call score of the fitted dose curve at least 0.9, where 1 is the maximum; inconclusive means response in the unintended direction; inactive means score below 0.9.
# Molecular target: human Adenosine A2a Receptor (AdoRA2a), ADORA2A (gene 135) (UniProt P29274)
# Assay: NVS_GPCR_hAdoRA2a: NovaScreen (NVS) G Protein-Coupled Receptor Assay for human Adenosine A2a Receptor (AdoRA2a) (AID 2283256)
# In short: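 Compounds screened in duplicate at 25 uM, with actives followed up in concentration series, for displacement of a radioligand from HEK293-derived receptor protein. Bound counts read by filter scintillation at 1.5 hours, DMSO as baseline.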
# Sequence of human Adenosine A2a Receptor (AdoRA2a), ADORA2A (gene 135) (P29274 whole entry, looked up): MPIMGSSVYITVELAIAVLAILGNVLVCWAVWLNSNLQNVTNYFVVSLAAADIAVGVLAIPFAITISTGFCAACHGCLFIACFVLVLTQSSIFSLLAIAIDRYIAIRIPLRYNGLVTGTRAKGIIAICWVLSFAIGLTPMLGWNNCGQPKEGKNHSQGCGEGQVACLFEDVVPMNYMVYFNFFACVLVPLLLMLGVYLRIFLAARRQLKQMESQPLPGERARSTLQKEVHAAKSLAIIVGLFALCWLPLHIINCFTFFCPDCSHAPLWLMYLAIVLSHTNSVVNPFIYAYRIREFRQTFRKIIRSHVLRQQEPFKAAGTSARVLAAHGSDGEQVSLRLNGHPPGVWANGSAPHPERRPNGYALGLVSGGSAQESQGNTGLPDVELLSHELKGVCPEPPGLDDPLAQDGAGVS
SMILES,outcome,AC50
CCOC(=O)CC(SP(=O)(OC)OC)C(=O)OCC (configuration not stated),inactive,
O=[N+]([O-])c1cc(C(F)(F)F)c(Cl)c([N+](=O)[O-])c1Nc1ncc(C(F)(F)F)cc1Cl,,6.87 µM (active)
O=C(O)c1cc(Oc2ccc(C(F)(F)F)cc2Cl)ccc1[N+](=O)[O-],,7.71 µM (active)
Cc1cc(C2CC2)nc(Nc2ccccc2)n1,,14.1 µM (active)
CCC(=O)Nc1ccc(Cl)c(Cl)c1,,10 µM (active)
CSc1nc(NC(C)C)nc(NC(C)C)n1,,4.59 µM (active)
CCNc1nc(Cl)nc(NC(C)(C)C#N)n1,,5.75 µM (active)

# Molecular target: human Adrenergic, Alpha 2c Receptor (Adra2C), ADRA2C (gene 152) (UniProt P18825)
# Assay: NVS_GPCR_hAdra2C: NovaScreen (NVS) G Protein-Coupled Receptor Assay for human Adrenergic, Alpha 2c Receptor (Adra2C) (AID 2283259)
# Method: (§1) NVS_GPCR_hAdra2C is a biochemical, single-readout assay that uses extracted gene-proteins from SF9 in a cell-free assay. Measurements were taken 1 hour after chemical dosing in a 96-well plate.NVS_GPCR_hAdra2C is one of one assay component(s) measured or calculated from the NVS_GPCR_hAdra2C assay. It is designed to make measurements of radioligand binding, a form of binding reporter, as detected with scintillation counting signals by Filter-based radiodetection technology.Data from the assay component NVS_GPCR_hAdra2C was analyzed into 1 assay endpoint. This assay endpoint, NVS_GPCR_hAdra2C, was analyzed in the positive analysis fitting direction relative to DMSO as the negative control and baseline of activity. Using a type of binding reporter, loss-of-signal activity can be used to understand changes in the binding as they relate to the gene ADRA2C. Furthermore, this assay endpoint can be referred to as a primary readout, because the performed assay has only produced 1 assay endpoint. To generalize the intended target to other relatable targets, this assay endpoint is annotated to the gpcr intended target family, where the subfamily is rhodopsin-like receptor.
# Binding assays used specific radioligands (tritiated, iodinated) with non-radioactive competitive displacement ligands in agonist or antagonist protocols (as indicated) and various reference compounds and inhibitors to titrate specific binding to receptors and transporters. Most enzyme assays (CYPs, kinases, phosphatases, proteases, HDACs) used recombinant protein and specific substrates (fluorescence mostly, some colorimetric and radioactive) and inhibitors, followed by a biochemical separation of substrate and product. All assays for the biochemical HTS were initially run in duplicate at a single concentration (10 uM for CYP450 assays and 25 uM for all others). […] Each assay was run with positive and negative controls, and concurrent controls on every plate. […]
# Sequence of human Adrenergic, Alpha 2c Receptor (Adra2C), ADRA2C (gene 152) (P18825 whole entry, looked up): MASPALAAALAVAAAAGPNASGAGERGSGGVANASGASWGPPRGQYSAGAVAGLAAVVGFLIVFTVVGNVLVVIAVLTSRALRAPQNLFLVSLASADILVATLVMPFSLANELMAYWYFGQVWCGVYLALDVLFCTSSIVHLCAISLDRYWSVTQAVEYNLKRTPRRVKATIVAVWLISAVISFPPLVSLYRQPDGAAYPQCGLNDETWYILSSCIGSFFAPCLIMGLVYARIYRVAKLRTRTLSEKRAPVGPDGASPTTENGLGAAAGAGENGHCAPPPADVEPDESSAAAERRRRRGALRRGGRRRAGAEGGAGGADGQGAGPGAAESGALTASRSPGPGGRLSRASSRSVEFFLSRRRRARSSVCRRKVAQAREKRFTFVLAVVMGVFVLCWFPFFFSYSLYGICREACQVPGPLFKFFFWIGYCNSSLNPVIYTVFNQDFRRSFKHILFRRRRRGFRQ
SMILES,AC50,outcome
CC[C@H](C)[C@H]1O[C@]2(C=C[C@@H]1C)C[C@@H]1C[C@@H](C/C=C(\C)[C@@H](O[C@H]3C[C@H](OC)[C@@H](O[C@H]4C[C@H](OC)[C@@H](NC)[C@H](C)O4)[C@H](C)O3)[C@@H](C)/C=C/C=C3\CO[C@@H]4[C@H](O)C(C)=C[C@@H](C(=O)O1)[C@]34O)O2,10.7 µM (active),
CCc1cnc(C2=NC(C)(C(C)C)C(=O)N2)c(C(=O)O)c1 (configuration not stated),,inactive
C[N+]1(C)CCCCC1,,inactive

# Molecular target: Type-1 angiotensin II receptor (Homo sapiens) (UniProt P30556)
# Assay: NVS_GPCR_hAT1: NovaScreen (NVS) G Protein-Coupled Receptor Assay for human Angiotensin II receptor type 1 (AT1) (AID 2283263)
# Method: NVS_GPCR_hAT1 is a biochemical, single-readout assay that uses extracted gene-proteins from KAN-TS in a tissue-based cell-free assay. Measurements were taken 3 hours after chemical dosing in a 48-well plate.NVS_GPCR_hAT1 is one of one assay component(s) measured or calculated from the NVS_GPCR_hAT1 assay. It is designed to make measurements of radioligand binding, a form of binding reporter, as detected with scintillation counting signals by Filter-based radiodetection technology.Data from the assay component NVS_GPCR_hAT1 was analyzed into 1 assay endpoint. This assay endpoint, NVS_GPCR_hAT1, was analyzed in the positive analysis fitting direction relative to DMSO as the negative control and baseline of activity. Using a type of binding reporter, loss-of-signal activity can be used to understand changes in the binding as they relate to the gene AGTR1. Furthermore, this assay endpoint can be referred to as a primary readout, because the performed assay has only produced 1 assay endpoint. To generalize the intended target to other relatable targets, this assay endpoint is annotated to the gpcr intended target family, where the subfamily is rhodopsin-like receptor.
# (§2) Binding assays used specific radioligands (tritiated, iodinated) with non-radioactive competitive displacement ligands in agonist or antagonist protocols (as indicated) and various reference compounds and inhibitors to titrate specific binding to receptors and transporters. Most enzyme assays (CYPs, kinases, phosphatases, proteases, HDACs) used recombinant protein and specific substrates (fluorescence mostly, some colorimetric and radioactive) and inhibitors, followed by a biochemical separation of substrate and product. All assays for the biochemical HTS were initially run in duplicate at a single concentration (10 uM for CYP450 assays and 25 uM for all others). Assay-chemical combinations meeting a pre-defined threshold (e.g., 30% inhibition and other criteria defined below) were then run in singleton concentration-response format with maximum concentration of 20 uM for CYPs and 50 uM for all others. Each assay was run with positive and negative controls, and concurrent controls on every plate. The follow-up (secondary) screen tested active chemical-pairs in concentration series, as well as a few additional assays not tested in the primary screen, some selected negative inactives, and several cases re-run in the concentration series for confirmatory purposes.
# Sequence of Type-1 angiotensin II receptor (Homo sapiens) (P30556 whole entry, looked up): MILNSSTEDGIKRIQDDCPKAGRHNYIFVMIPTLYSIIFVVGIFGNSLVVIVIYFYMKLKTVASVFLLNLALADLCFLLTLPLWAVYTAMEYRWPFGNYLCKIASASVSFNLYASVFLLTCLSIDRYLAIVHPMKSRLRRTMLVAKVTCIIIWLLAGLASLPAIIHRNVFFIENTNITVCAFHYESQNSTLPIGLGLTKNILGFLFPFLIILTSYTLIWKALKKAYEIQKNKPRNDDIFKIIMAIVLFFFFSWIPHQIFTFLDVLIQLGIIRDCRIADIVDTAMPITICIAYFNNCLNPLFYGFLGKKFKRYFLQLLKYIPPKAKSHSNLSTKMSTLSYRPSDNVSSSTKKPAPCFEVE
SMILES,AC50,outcome
CC[C@H](C)[C@H]1O[C@]2(C=C[C@@H]1C)C[C@@H]1C[C@@H](C/C=C(\C)[C@@H](O[C@H]3C[C@H](OC)[C@@H](O[C@H]4C[C@H](OC)[C@@H](NC)[C@H](C)O4)[C@H](C)O3)[C@@H](C)/C=C/C=C3\CO[C@@H]4[C@H](O)C(C)=C[C@@H](C(=O)O1)[C@]34O)O2,17 µM (active),
CCCOc1nn(C(=O)NS(=O)(=O)c2ccccc2C(=O)OC)c(=O)n1C,,inactive
CCOP(=S)(OCC)Oc1cc(C)nc(C(C)C)n1,,inactive
CCOP(=O)(OCC)Oc1cc(C)nc(C(C)C)n1,,inactive
N#CSCSC#N,14.9 µM (active),
CCCSP(=O)(OCC)Oc1ccc(Br)cc1Cl (configuration not stated),,inactive
COc1cc(OC)nc(Sc2cccc(Cl)c2C(=O)O)n1,,inactive
COP(=O)(OC)OC(Br)C(Cl)(Cl)Br (configuration not stated),13.5 µM (active),

# Molecular target: human Dopamine Receptor D2 (DRD2), DRD2 (gene 1813) (UniProt P14416)
# Assay: NVS_GPCR_hDRD2s: NovaScreen (NVS) G Protein-Coupled Receptor Assay for human Dopamine Receptor D2 (DRD2) (AID 2283266)
# Method: as §1, with “NVS_GPCR_hDRD2s” for “NVS_GPCR_hAdra2C”, “CHO” for “SF9”, “1.5 hours” for “1 hour”, “plate.NVS_GPCR_hDRD2s” for “plate.NVS_GPCR_hAdra2C”, “NVS_GPCR_hDRD2s,” for “NVS_GPCR_hAdra2C,”, “DRD2.” for “ADRA2C.”
# as §2, with “Assay-chemical combinations meeting a pre-defined threshold (e.g., 30% inhibition and other criteria defined below) were then run in singleton concentration-response format with maximum concentration of 20 uM for CYPs and 50 uM for all others.” left out
# Sequence of human Dopamine Receptor D2 (DRD2), DRD2 (gene 1813) (P14416 whole entry, looked up): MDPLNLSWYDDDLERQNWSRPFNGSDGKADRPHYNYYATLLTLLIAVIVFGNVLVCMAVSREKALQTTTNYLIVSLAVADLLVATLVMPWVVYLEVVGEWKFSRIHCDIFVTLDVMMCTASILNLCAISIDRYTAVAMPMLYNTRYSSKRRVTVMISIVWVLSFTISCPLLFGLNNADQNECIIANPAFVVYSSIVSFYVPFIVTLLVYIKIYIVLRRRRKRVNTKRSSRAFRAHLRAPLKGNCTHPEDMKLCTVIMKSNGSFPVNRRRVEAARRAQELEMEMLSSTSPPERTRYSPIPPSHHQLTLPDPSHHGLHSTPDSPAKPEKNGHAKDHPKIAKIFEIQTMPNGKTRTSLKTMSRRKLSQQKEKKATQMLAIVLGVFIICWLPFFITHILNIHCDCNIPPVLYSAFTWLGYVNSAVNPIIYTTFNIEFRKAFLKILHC
SMILES,AC50,outcome
CC[C@H](C)[C@H]1O[C@]2(C=C[C@@H]1C)C[C@@H]1C[C@@H](C/C=C(\C)[C@@H](O[C@H]3C[C@H](OC)[C@@H](O[C@H]4C[C@H](OC)[C@@H](NC)[C@H](C)O4)[C@H](C)O3)[C@@H](C)/C=C/C=C3\CO[C@@H]4[C@H](O)C(C)=C[C@@H](C(=O)O1)[C@]34O)O2,25 µM (active),
CN(C)C(=O)Nc1cccc(C(F)(F)F)c1,,inactive
S=C1NCCN1,,inactive
O=C(O)c1cc(Oc2ccc(C(F)(F)F)cc2Cl)ccc1[N+](=O)[O-],,inactive

# Molecular target: D(1A) dopamine receptor (Homo sapiens) (UniProt P21728)
# Assay: NVS_GPCR_hDRD1: NovaScreen (NVS) G Protein-Coupled Receptor Assay for human Dopamine Receptor D1 (DRD1) (AID 2283269)
# In short: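 Cell-free radioligand binding to human DRD1 from HEK293 membranes, read 1 h after dosing by filter-based scintillation counting. Loss of signal versus DMSO baseline marks displacement. Primary screen at 25 uM single concentration in duplicate; actives followed up in concentration series.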
# Sequence of D(1A) dopamine receptor (Homo sapiens) (P21728 whole entry, looked up): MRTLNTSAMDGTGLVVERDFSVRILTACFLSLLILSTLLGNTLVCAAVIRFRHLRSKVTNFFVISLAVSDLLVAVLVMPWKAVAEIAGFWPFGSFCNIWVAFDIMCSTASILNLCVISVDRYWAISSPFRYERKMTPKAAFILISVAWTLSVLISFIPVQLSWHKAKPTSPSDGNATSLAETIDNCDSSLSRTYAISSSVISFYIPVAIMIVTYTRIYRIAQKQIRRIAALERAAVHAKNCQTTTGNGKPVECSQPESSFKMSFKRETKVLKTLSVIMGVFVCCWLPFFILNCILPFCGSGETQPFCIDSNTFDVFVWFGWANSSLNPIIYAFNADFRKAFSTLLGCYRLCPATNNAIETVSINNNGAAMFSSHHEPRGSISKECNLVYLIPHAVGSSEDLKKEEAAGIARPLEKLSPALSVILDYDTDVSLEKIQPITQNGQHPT
row,SMILES,AC50
1,CC[C@H](C)[C@H]1O[C@]2(C=C[C@@H]1C)C[C@@H]1C[C@@H](C/C=C(\C)[C@@H](O[C@H]3C[C@H](OC)[C@@H](O[C@H]4C[C@H](OC)[C@@H](NC)[C@H](C)O4)[C@H](C)O3)[C@@H](C)/C=C/C=C3\CO[C@@H]4[C@H](O)C(C)=C[C@@H](C(=O)O1)[C@]34O)O2,8.1 µM (active)
2,CC(C)=CC1C(C(=O)OCN2C(=O)C3=C(CCCC3)C2=O)C1(C)C (configuration not stated),6.68 µM (active)
3,CCCOCC(=Nc1ccc(Cl)cc1C(F)(F)F)n1ccnc1,9.19 µM (active)
4,COP(=O)(OC)OC(Br)C(Cl)(Cl)Br (configuration not stated),11.8 µM (active)

# Molecular target: Muscarinic acetylcholine receptor M1 (Homo sapiens) (UniProt P11229)
# Assay: NVS_GPCR_hM1: NovaScreen (NVS) G Protein-Coupled Receptor Assay for human Muscarinic, M1 Receptor (AID 2283270)
# In short: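 Actives from a duplicate 25 uM single-point screen were retested in concentration series. Binding measured as displacement of a radioligand from CHO-derived receptor preparation, 1 h incubation, filtration and scintillation counting, analysed as signal loss against DMSO.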
# Sequence of Muscarinic acetylcholine receptor M1 (Homo sapiens) (P11229 whole entry, looked up): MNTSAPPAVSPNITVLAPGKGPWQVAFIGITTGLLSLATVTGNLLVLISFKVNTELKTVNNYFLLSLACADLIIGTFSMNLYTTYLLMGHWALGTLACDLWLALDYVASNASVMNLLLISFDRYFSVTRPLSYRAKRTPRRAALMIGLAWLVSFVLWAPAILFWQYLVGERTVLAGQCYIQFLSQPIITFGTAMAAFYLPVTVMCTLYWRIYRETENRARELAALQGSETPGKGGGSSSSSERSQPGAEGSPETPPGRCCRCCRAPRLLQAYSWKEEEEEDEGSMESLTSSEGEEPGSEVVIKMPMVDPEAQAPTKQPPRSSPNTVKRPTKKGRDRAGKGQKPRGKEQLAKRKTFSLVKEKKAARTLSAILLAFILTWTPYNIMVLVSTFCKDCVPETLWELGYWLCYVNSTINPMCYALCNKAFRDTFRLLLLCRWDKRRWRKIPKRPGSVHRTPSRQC
SMILES,AC50,outcome
CC[C@H](C)[C@H]1O[C@]2(C=C[C@@H]1C)C[C@@H]1C[C@@H](C/C=C(\C)[C@@H](O[C@H]3C[C@H](OC)[C@@H](O[C@H]4C[C@H](OC)[C@@H](NC)[C@H](C)O4)[C@H](C)O3)[C@@H](C)/C=C/C=C3\CO[C@@H]4[C@H](O)C(C)=C[C@@H](C(=O)O1)[C@]34O)O2,12.6 µM (active),
CCOP(=O)(NC(C)C)Oc1ccc(SC)c(C)c1 (configuration not stated),,inactive
C#CCC1=C(C)C(OC(=O)C2C(C=C(C)C)C2(C)C)CC1=O (configuration not stated),11 µM (active),
Cc1cc(C2CC2)nc(Nc2ccccc2)n1,10.1 µM (active),

# Molecular target: Muscarinic acetylcholine receptor M3 (Homo sapiens) (UniProt P20309)
# Assay: NVS_GPCR_hM3: NovaScreen (NVS) G Protein-Coupled Receptor Assay for human Muscarinic, M3 Receptor (AID 2283272)
# In short: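 Radioligand displacement binding on human M3 receptor in CHO-derived membranes, 1 h incubation, filter-based scintillation counting. Primary screen in duplicate at 25 uM; actives followed up in concentration series; loss of signal versus DMSO.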
# Sequence of Muscarinic acetylcholine receptor M3 (Homo sapiens) (P20309 whole entry, looked up): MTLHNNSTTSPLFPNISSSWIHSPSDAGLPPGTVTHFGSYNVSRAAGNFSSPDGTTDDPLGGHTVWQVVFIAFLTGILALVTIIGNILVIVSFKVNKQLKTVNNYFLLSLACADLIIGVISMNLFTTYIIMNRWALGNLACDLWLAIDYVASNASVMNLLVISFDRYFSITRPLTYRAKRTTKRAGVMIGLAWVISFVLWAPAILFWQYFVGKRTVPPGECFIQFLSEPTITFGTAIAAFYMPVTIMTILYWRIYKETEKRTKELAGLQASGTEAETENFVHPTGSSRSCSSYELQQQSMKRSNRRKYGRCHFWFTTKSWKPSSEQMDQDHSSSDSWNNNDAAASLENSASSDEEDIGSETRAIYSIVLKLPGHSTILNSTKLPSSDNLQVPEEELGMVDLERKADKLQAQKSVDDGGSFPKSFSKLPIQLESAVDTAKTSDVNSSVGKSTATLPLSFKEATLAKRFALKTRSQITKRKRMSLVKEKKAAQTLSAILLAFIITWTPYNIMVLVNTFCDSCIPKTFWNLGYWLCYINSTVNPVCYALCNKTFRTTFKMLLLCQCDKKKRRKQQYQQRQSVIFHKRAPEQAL
SMILES,AC50,outcome
CC[C@H](C)[C@H]1O[C@]2(C=C[C@@H]1C)C[C@@H]1C[C@@H](C/C=C(\C)[C@@H](O[C@H]3C[C@H](OC)[C@@H](O[C@H]4C[C@H](OC)[C@@H](NC)[C@H](C)O4)[C@H](C)O3)[C@@H](C)/C=C/C=C3\CO[C@@H]4[C@H](O)C(C)=C[C@@H](C(=O)O1)[C@]34O)O2,10.1 µM (active),
CN1COCN(Cc2cnc(Cl)s2)C1=N[N+](=O)[O-],,inactive
C[Si](Cn1cncn1)(c1ccc(F)cc1)c1ccc(F)cc1,11.6 µM (active),
CCOP(=S)(OCC)Oc1ccc([N+](=O)[O-])cc1,5.42 µM (active),
COc1cccc(C(=O)NN(C(=O)c2cc(C)cc(C)c2)C(C)(C)C)c1C,0.429 µM (active),
C#CCC1=C(C)C(OC(=O)C2C(C=C(C)C)C2(C)C)CC1=O (configuration not stated),7.59 µM (active),
Cc1cc(C2CC2)nc(Nc2ccccc2)n1,5.41 µM (active),
